# MEX-5 binding – C. elegans MEX-5 TCR-2 RNA binding activity; AID 1832; Q9XUB2; hit rate 0.38% among 300,000; activity score (negative = inhibition of binding), % at 10 µM; MEX-5/FITC-TCR2 RNA binding, fluorescence polarization; active compounds read low;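 active means inhibition past about -25% in most replicates, and total fluorescence under double the plate's negative control median, limit read from the data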;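 further: 0% = DMSO and -100% = 5 µM competing unlabeled TCR2 RNA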
# Target sequence (Q9XUB2 whole entry, looked up): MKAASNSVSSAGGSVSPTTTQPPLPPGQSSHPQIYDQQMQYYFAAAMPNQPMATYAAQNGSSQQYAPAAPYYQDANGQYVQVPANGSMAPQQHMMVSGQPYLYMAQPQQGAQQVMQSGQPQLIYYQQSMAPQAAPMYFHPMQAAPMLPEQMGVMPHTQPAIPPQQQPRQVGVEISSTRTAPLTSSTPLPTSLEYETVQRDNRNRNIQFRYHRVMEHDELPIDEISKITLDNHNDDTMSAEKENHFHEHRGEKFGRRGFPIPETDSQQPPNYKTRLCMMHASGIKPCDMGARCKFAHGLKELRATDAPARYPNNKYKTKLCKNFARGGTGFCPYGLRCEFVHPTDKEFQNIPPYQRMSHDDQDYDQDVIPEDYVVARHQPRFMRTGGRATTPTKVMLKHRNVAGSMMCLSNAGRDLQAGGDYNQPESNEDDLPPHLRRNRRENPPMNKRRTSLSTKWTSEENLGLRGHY
# GLD-1 TGE inh – GLD-1-TGE RNA interaction inhibition (C. elegans) | purified GLD-1 + fluorescein TGE RNA, fluorescence polarization | inhibition, % at 5.96 µM | hit rate 0.44% among 320,000;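 active means percent inhibition above a per-plate cutoff, the plate mean of test compounds plus 3 SD, cut at about 30% in these data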;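 further: 0% = DMSO wells with GLD-1 and probe and 100% = wells lacking GLD-1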
# MCL1 BIM primary – inhibitors of human MCL1 binding to BIM-BH3 peptide; Q07820; GST-MCL1 / FITC-Bim-BH3 fluorescence polarization; inhibition, % at 10.9 µM; hit rate 0.68% among 320,000;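 active means inhibition above the mean inhibition of all tested compounds plus 3 SD, set per campaign, cut at about 40% in these data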;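 further: 0% = DMSO wells and 100% = unlabeled Bim-BH3 peptide control; higher means more loss of mP so more displacement of Bim peptide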
# EBV gp42 block – EBV gp42 inhibition; Q1HVG2; Fluorescence polarization binding assay, mP read-out; inhibition, % (tested at 21.74 µM); hit rate 0.42% among 220,000; in the data active means inhibition above about 50%
# Bcl-xL primary – inhibitors of human Bcl-xL. Q07817. GST-Bcl-xL / FITC-Bim BH3 peptide fluorescence polarization. inhibition, % at 10.9 µM. hit rate 0.7% among 320,000. AID 2129;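 active means inhibition above the mean of all tested compounds plus 3 SD, cutoff set per campaign, cut at about 30% in these data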;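 further: 0% = DMSO wells and 100% = unlabeled Bim-BH3 peptide competitor; inhibitors lower millipolarization by displacing the labeled peptide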
# Numbers without * were called inactive; . = not tested or not shown. Hits are enriched below; roughly 1.3% of the tested compounds scored in any of these assays.
SMILES,MEX-5 binding,GLD-1 TGE inh,MCL1 BIM primary,EBV gp42 block,Bcl-xL primary
COc1ccc(C(=O)Nc2nnc(CCS(=O)(=O)c3ccc(C)cc3)s2)cc1,-1,5,0,-19,5
CCN(CC(=O)Nc1ccccc1C(F)(F)F)C(=O)c1ccc2[nH]c3c(c2c1)CC(C)CC3 (stereo unspecified),-2,7,4,.,2
O=C(O)CSc1cc(C(=O)c2ccccc2O)cn2c(=O)c3c4c(sc3nc12)CCCC4,-10,.,.,69*,.
Cc1nnc(NC(=O)CSc2nnc(-c3ccco3)n2C(C)C)s1,1,3,4,.,-3
O=C(O)c1cc(-c2ccc(/C=N/Nc3ccc([N+](=O)[O-])cn3)o2)ccc1Cl,-72*,.,.,-12,.
Cc1cc(Cl)ccc1Nc1ncccc1C(N)=O,-1,1,-2,6,3
CCN1CCc2c(C#N)c(N3CCOCC3)nc(NCCO)c2C1,-11,27,40,0,44*
CCCCN1C(=O)C2(OCCCO2)c2cccc(C)c21,3,-1,4,.,6
O=C1CCN1C1(C(=O)NC2CCCCC2)CCCC1,1,-3,12,-1,3
Cc1ccc(C2NC(=O)c3c(sc4c3CCN(C)C4)N2)o1 (stereo unspecified),-10,5,37,-5,40*
Cc1nnc(NC(=O)CSc2nnc(Cc3cccn3C)n2-c2cccc(C)c2C)s1,0,-4,-2,-16,104*
O=C(CS(=O)(=O)c1cn(Cc2ccc(Cl)cc2)c2ccccc12)N1CCCCC1,0,7,25,-10,30*
Cc1ccc(OCC(=O)NC2CCS(=O)(=O)C2)c([N+](=O)[O-])n1 (stereo unspecified),0,3,2,.,3
CC(C)Oc1ccc(NC(=O)CCC(=O)O)cc1,1,2,4,78*,3
O=C(NCc1cc(C(F)(F)F)ccc1Cl)c1cccc2c1C(=O)c1ccc(N3CCCCC3)cc1S2(=O)=O,.,76*,.,.,.
CC1(C)Cc2c(cnn2-c2cccc(F)c2)C(NC(=O)CSc2ccccn2)C1 (stereo unspecified),-44*,-1,5,.,6
COc1ccc2[nH]c3c(c2c1)CCNC3C1CC=C(C)CC1 (stereo unspecified),-2,-2,0,-2,3
COc1ccc(NC(=O)CSc2ccc3c4c(cccc24)C(=O)c2ccccc2-3)cc1,-19,-17,-6,133*,15
COc1cccc(C(=O)NCC(=O)NCc2cc(=O)n(C)c(=O)n2C)c1OC,1,-7,0,.,-2
Cc1cccc(NC(=O)Nc2c(C)n(C)n(-c3ccccc3)c2=O)c1,-2,-1,-3,.,4
COc1ccc(Nc2nc(NCCN3CCOCC3)nc(Nc3ccc(OC)cc3)n2)cc1,2,-2,-1,.,9
CN(C)Cc1c(O)ccc2c(=O)c(-c3ccc(Cl)cc3)coc12,-2,3,3,.,7
N#C/C(=C/c1ccco1)c1nc2ccccc2s1,-4,11,5,-8,33*
O=C(O)C1OC(Oc2cc3oc(-c4ccccc4)cc(=O)c3c(O)c2O)C(O)C(O)C1O (stereo unspecified),-60*,12,13,-14,10
CCN(CC(=O)Nc1ccc(NC(C)=O)cc1)C(=O)c1ccccc1CCc1ccccc1,0,4,-10,.,-8
SMILES,MEX-5 binding,GLD-1 TGE inh,MCL1 BIM primary,EBV gp42 block,Bcl-xL primary
CCOC(=O)C1(Cc2cccc(Cl)c2)CCCN(C(=O)CCN2CCCC2=O)C1 (stereo unspecified),-1,3,2,.,2
COc1ccc(NC(=O)CN(C)C(=O)c2cc3c(cc2Cl)N2CCCCCC2=NS3(=O)=O)cc1,1,5,-6,.,-6
N#CC1=C(N)Oc2ccc3ccc(O)cc3c2C1c1ccsc1 (stereo unspecified),-47*,.,.,161*,.
Cc1noc(/C=C/N(C)C)c1S(=O)(=O)N1CCCC(C(=O)NC2CCCCC2)C1 (stereo unspecified),4,-13,-15,-13,-13
Cc1ccc(Cn2c(SCC(=O)N(C)C3CCS(=O)(=O)C3)nc3ccccc3c2=O)cc1 (stereo unspecified),-1,0,2,.,0
O=C(O)c1cccc(O)c1O,-4,2,9,.,3
C[C@H](CCC(=O)O)[C@H]1CC[C@H]2[C@@H]3[C@H](O)C[C@@H]4C[C@H](O)CC[C@]4(C)[C@H]3CC[C@]12C,.,3,8,.,3

# Compound activity from PubChem.
